Assay outcomes as filed in PubChem BioAssay.
ELG1 genotoxic: qHTS screen for small molecules that induce genotoxicity in human embryonic kidney (HEK293T) cells expressing luciferase-tagged ELG1. HEK293T ELG1-luciferase reporter, luminescence, 16 h. Potency, µM (highest dose often 46 µM), hits mostly activators. 1.3% of 330,000 active. AID 504466, 2011; further: nearly all actives have a fitted effect of over 60% in size
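Genotoxicity was scored as increased ELG1-luciferase reporter signal, measured by ONE-Glo luminescence (30 min, room temperature). Compound or vehicle exposure of the HEK293T reporter cells lasted 16 hr at 37°C.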
FLuc modulator: qHTS profiling assay for firefly luciferase inhibitor/activator using purifed enzyme and Km concentrations of substrates (counterscreen for miR-21 project). 6.9% of 360,000 active. AID 588342, 2011. Potency, µM (highest dose often 57.5 µM), hits mostly inhibitors. purified FLuc, Km substrates, luminescence inhibition. Luciferin 4-monooxygenase (Photinus pyralis), P08659; further: nearly all actives have a fitted effect of over 55% in size
Target sequence (P08659 whole entry, looked up): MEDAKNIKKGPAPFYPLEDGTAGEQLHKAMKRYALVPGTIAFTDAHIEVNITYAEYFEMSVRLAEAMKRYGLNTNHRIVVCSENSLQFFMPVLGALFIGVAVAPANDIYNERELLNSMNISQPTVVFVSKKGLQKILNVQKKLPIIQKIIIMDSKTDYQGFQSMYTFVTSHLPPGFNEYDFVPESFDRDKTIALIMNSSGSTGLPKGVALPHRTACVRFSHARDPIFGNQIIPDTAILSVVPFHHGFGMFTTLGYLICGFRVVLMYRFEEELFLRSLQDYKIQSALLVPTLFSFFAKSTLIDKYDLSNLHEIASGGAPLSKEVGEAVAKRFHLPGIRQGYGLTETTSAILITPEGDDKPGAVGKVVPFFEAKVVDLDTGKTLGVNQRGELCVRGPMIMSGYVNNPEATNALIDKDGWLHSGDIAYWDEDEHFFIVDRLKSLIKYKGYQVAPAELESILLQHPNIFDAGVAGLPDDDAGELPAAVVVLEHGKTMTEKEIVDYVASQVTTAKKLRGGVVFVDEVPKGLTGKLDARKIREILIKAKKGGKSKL
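Biochemical qHTS of compounds, final roughly 60 µM downward over six points, against 10 nM purified firefly luciferase using Km concentrations of substrates (10 uM D-luciferin, 10 uM ATP) in Tris acetate pH 7.5 buffer; luminescence output.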
Rab9 promoter act: qHTS Assay for Rab9 Promoter Activators. 2.8% of 320,000 active. Huh7 Rab9 promoter-luciferase reporter, luminescence, 24 h. AID 485297, 2010. Potency, µM (titrated, usually from 9.22 µM), usual class: activators; further: nearly all actives have a fitted effect of over 60% in size
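Huh7 reporter line, Rab9 promoter upstream of luciferase. Compound exposure 24 h at 37 °C in reduced-serum medium with 10% FBS. Read-out: luminescence.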
NPC1 prom act: qHTS Assay for NPC1 Promoter Activators; Huh7 NPC1 promoter luciferase reporter, 24 h; Potency, µM (highest dose often 9.22 µM), hits mostly activators; 2.4% of 320,000 active; AID 485313, 2010; further: nearly all actives have a fitted effect of over 60% in size
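In 1536-well qHTS, Huh7 cells harboring an NPC1 promoter–luciferase construct received compound for 24 h; activation was quantified by luminescence following luciferase reagent addition.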
SMN2 splice enh: qHTS Assay for Enhancers of SMN2 Splice Variant Expression. HEK293 SMN2-luciferase splicing reporter, luminescence, 30-36 h. Potency, µM (series often up to 46.1 µM), usual class: activators. 2.8% of 210,000 active. AID 1458, 2008; further: nearly all actives have a fitted effect of over 55% in size
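qHTS luciferase splicing reporter: luminescence rises when SMN2 exon 7 is included in transfected HEK293 cells. Compound exposure lasted 30-36 h at 37C, with 4.5 mM final sodium butyrate as control, followed by a ONE-Glo read.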
KinaseGlo FLuc: Counterscreen for Luciferase (Kinase-Glo TM) Inhibition | Luciferin 4-monooxygenase (Photuris pensylvanica), Q27757 | Kinase-Glo luciferase, ATP luminescence, 8 min | Potency, µM (top dose mostly 38.3 µM), hits mostly inhibitors | 0.28% of 200,000 active | AID 1379, 2008; further: nearly all actives have a fitted effect of over 60% in size
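Substrate mix (final 50 mM imidazole pH 7.2, 50 mM KCl, 7 mM MgCl2, 10 uM ATP, 0.01% Tween 20, 0.05% BSA) plus pin-tool compound, then Kinase-Glo detection mix; 8 min ambient, luminescence read.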
Numbers stand for hits; [ ] = remark or other dose. An excerpt weighted towards active compounds, which were near 7.5% of everything screened. The call rests on the fitted dose curve; in most records, active means well fitted curve in the direction sought with a large enough effect; inconclusive means small, poorly fitted or top-dose-only effect, or another doubt; inactive means no such curve, though single readings can be large; an effect the other way counts as inactive or inconclusive.

Screening COc1ccc(NC(=O)C2CC(=O)N/C(=N/N=C/c3ccccc3)S2)cc1 (stereo not drawn) returned ELG1 genotoxic inconclusive, FLuc modulator inactive, Rab9 promoter act inactive and NPC1 prom act inactive.
`COc1ccc(/C=N/NC(=O)c2ccc(N3CCCC3=O)cc2)cc1` gave ELG1 genotoxic inactive, FLuc modulator inconclusive, Rab9 promoter act inactive and NPC1 prom act inactive.
`O=C(O)c1cccc(-n2c(O)c(C=C3N=c4ccccc4=N3)sc2=S)c1` gave ELG1 genotoxic inactive, FLuc modulator 13.5µM, Rab9 promoter act inactive and NPC1 prom act inactive.
Cc1[nH]c2ccccc2c1/C=N/Nc1nc(Nc2ccc(F)cc2)nc(N2CCOCC2)n1 was read as ELG1 genotoxic inactive, FLuc modulator 17µM, Rab9 promoter act inactive, NPC1 prom act inactive, SMN2 splice enh inactive and KinaseGlo FLuc inactive.
COc1ccc(C(=O)N/N=C/c2cccc3cccnc23)cc1 was read as ELG1 genotoxic inactive, FLuc modulator 7.6µM, Rab9 promoter act inactive, NPC1 prom act inactive, SMN2 splice enh inactive and KinaseGlo FLuc inactive.
`Cc1cc(C=C2C(=O)c3ccccc3C2=O)c(C)n1-c1ccccc1` gave ELG1 genotoxic inconclusive, FLuc modulator 0.12µM, Rab9 promoter act inactive, NPC1 prom act inactive, SMN2 splice enh inactive and KinaseGlo FLuc inconclusive.
COc1ccc(O)c(/C=N/NC(=O)c2cccc(N3CCCC3=O)c2)c1 was read as ELG1 genotoxic inactive, FLuc modulator 10.7µM, Rab9 promoter act inactive and NPC1 prom act inactive.
`O=C(Cc1ccc(Cl)c(Cl)c1)N/N=C/c1cccnc1` gave ELG1 genotoxic inactive, FLuc modulator inactive, Rab9 promoter act inactive and NPC1 prom act inactive.
For CCCn1cnc2cc(NCc3cccc(OC)c3O)ccc21 the results were ELG1 genotoxic inconclusive, FLuc modulator 12µM, Rab9 promoter act inactive, NPC1 prom act inactive, SMN2 splice enh inactive and KinaseGlo FLuc inactive.
Screening COc1ccccc1/C=C(/C#N)C(=O)O returned ELG1 genotoxic inactive, FLuc modulator inactive, Rab9 promoter act inactive and NPC1 prom act inactive.
For CN(/N=C/c1ccc2c(c1)OCO2)c1ccccc1 the results were ELG1 genotoxic inconclusive, FLuc modulator 6.7µM, Rab9 promoter act 2.8µM, NPC1 prom act 4µM, SMN2 splice enh 20µM and KinaseGlo FLuc inactive.
Screening Cc1cccc(NC(=O)CSc2nnc(-c3n[nH]c4ccccc34)o2)c1 returned ELG1 genotoxic inactive, FLuc modulator inactive, Rab9 promoter act inactive, NPC1 prom act inactive, SMN2 splice enh inconclusive and KinaseGlo FLuc inactive.
Cc1nc(-c2cccc(S(=O)(=O)N3CCC(C(=O)NCc4ccccc4)CC3)c2)no1 was read as FLuc modulator inactive.
Screening O=C(COC(=O)C1CC1)c1c[nH]c2ccccc12 returned ELG1 genotoxic inconclusive, FLuc modulator 12µM, Rab9 promoter act inconclusive, NPC1 prom act inconclusive, SMN2 splice enh inconclusive and KinaseGlo FLuc inactive.
`O=C(CON1C(=O)c2ccccc2C1=O)c1ccccc1` gave SMN2 splice enh inactive[9.22 µM] and KinaseGlo FLuc inactive[7.66 µM].
Screening Cc1noc(NS(=O)(=O)c2ccc(N/C=C\C(=O)c3ccncc3)cc2)c1C returned ELG1 genotoxic inactive, FLuc modulator inactive, Rab9 promoter act inactive, NPC1 prom act inactive, SMN2 splice enh inactive and KinaseGlo FLuc inactive.
`CC(=O)c1sc(NC(=O)c2ccc(F)c(F)c2)nc1C` gave ELG1 genotoxic 16µM, FLuc modulator inconclusive, Rab9 promoter act 3.2µM, NPC1 prom act inconclusive, SMN2 splice enh inactive and KinaseGlo FLuc inactive.
COCCCNC(=O)c1cnn(-c2ccccc2Cl)c1C1CCN(C(=O)OC(C)(C)C)CC1 was read as FLuc modulator inactive.
